# Measurements taken from PubChem BioAssay (NCATS).
# Where “and” joins values, the source holds several entries; their conditions need not be identical. Equal values may be shown once. Inconclusive results are not listed. Where a call stands in place of a potency, no number is given. Calls of active or inactive are those of the source. Calls come from the whole dose curve; as a rule, active = well fitted curve in the direction sought with a large enough effect; inconclusive = small, poorly fitted or top-dose-only effect, or another doubt; inactive = no such curve, though single readings can be large; an effect the other way counts as inactive or inconclusive.
# Legend:
# [1] = qHTS of pediatric cancer cell lines to identify multiple opportunities for drug repurposing: Primary screen for MG 63 (6-TG R) cells (AID 1347105); note: nearly all actives have a fitted effect of over 50% in size; note: potency is the fitted concentration of half-maximal effect
# Method in brief: (§1)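 Luminescence from CellTiter-Glo served as readout of metabolically active cells after 48 h compound exposure. Titrations: MIPE 11-point, from 0.78 nM; NPC 8-point, from 0.59 nM (final). Concentration-response curves came straight from the primary screen.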
# [2] = qHTS of pediatric cancer cell lines to identify multiple opportunities for drug repurposing: Primary screen for control Hh wild type fibroblast cells (AID 1347106);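 note: series mostly up to about 46 µM; a drop in luminescence marks cytotoxicity and a rise apparent proliferation; nearly all actives have a fitted effect of over 55% in size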
# Method in brief: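 Viability after 48 h compound treatment at 37C, 500-1,000 cells/well, read as ATP luminescence with CellTiter-Glo. Primary screens used 11-point (MIPE, 0.78 nM-46 µM) or 8-point (NPC, 0.59 nM-46 µM) final concentrations; follow-up screens used 11-point dilutions.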
# [3] = qHTS of pediatric cancer cell lines to identify multiple opportunities for drug repurposing: Primary screen for Rh30 cells (AID 1347107); note: series mostly up to about 46 µM; nearly all actives have a fitted effect of over 75% in size
# Method in brief: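 Cells (500-1,000/well) rested 5 h, then received compounds for 48 h; metabolically active cells were measured by CellTiter-Glo luminescence. Final concentrations spanned up to 46 µM (MIPE, 11-point) or 0.59 nM-46 µM (NPC, 8-point) in primary screens, 11-point in follow-ups.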
# [4] = qHTS of pediatric cancer cell lines to identify multiple opportunities for drug repurposing: Primary screen for Rh41 cells (AID 1347108);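 note: series mostly up to about 46 µM; luminescence drop marks cytotoxic hits; nearly all actives have a fitted effect of over 70% in size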
# Method in brief: as §1
SMILES,Potency [1],Potency [2],Potency [3],Potency [4]
CC(=O)Oc1ccccc1C(=O)Nc1ncc([N+](=O)[O-])s1,inactive,inactive,,
CCCc1cc(C(N)=S)ccn1,inactive,inactive,inactive,inactive
O=C(O)CSCC(=O)NC1CCSC1=O (stereo not given),inactive,inactive,inactive,
OCc1ccc(-c2nn(Cc3ccccc3)c3ccccc23)o1,inactive,inactive,inactive,
CCn1cc(C(=O)O)c(=O)c2cc(F)c(N3CCNCC3)nc21,inactive,inactive,inactive,inactive
CC[C@H](NC(C)C)[C@H](O)c1ccc(O)c2[nH]c(=O)ccc12,inactive,inactive,inactive,
N[C@@H](C(=O)N[C@@H]1C(=O)N2C(C(=O)O)=C(Cl)CS[C@H]12)c1ccccc1,inactive,inactive,inactive,
O=C(N[C@H](CO)[C@H](O)c1ccc([N+](=O)[O-])cc1)C(Cl)Cl,inactive,inactive,,
CCN(CC)CCn1c(=O)c(Cc2ccc(OC)cc2)nc2ccccc21,inactive,inactive,inactive,
CN1CCN(c2c(F)cc3c(=O)c(C(=O)O)cn(CCF)c3c2F)CC1,inactive,inactive,inactive,
CC1=CC(=O)c2ccccc2C1=O,inactive,inactive,inactive,
NC(=O)c1ccc2[nH]ccc2c1,inactive,inactive,,
NCCCC(O)(P(=O)(O)O)P(=O)(O)O,inactive,inactive,,
COc1c(N2CCNC(C)C2)c(F)cc2c(=O)c(C(=O)O)cn(C3CC3)c12 (stereo not given),inactive,inactive,,
COc1cc(NS(=O)(=O)c2ccc(N)cc2)nc(OC)n1,inactive,inactive,inactive,inactive
O=S(=O)(c1cccc2cnccc12)N1CCCNCC1,inactive,inactive,inactive,
COc1ccc2cc3[n+](cc2c1OC)CCc1cc2c(cc1-3)OCO2,26.6 µM (active),inactive,inactive,
NC(N)=NC(N)=NCCc1ccccc1,inactive,inactive,inactive,
CC(N)C12CC3CC(CC(C3)C1)C2 (stereo not given),inactive,inactive,inactive,
C1CCC(C(CC2CCCCN2)C2CCCCC2)CC1 (stereo not given),26.6 µM (active),inactive,inactive,

SMILES,Potency [1],Potency [2],Potency [3],Potency [4]
COC(c1ccccc1)(c1ccccc1)[C@H](Oc1nc(C)cc(C)n1)C(=O)O,inactive,inactive,inactive,
Nc1ccc(S(=O)(=O)Nc2ccccn2)cc1,inactive,inactive,inactive,
COc1ncnc(NS(=O)(=O)c2ccc(N)cc2)c1OC,inactive,inactive,inactive,
O=C(O)c1cccnc1,inactive,inactive,inactive,
CN(C)CCc1c[nH]c2ccc(C[C@H]3COC(=O)N3)cc12,inactive,inactive,inactive,
CC1=NN(c2ccccc2)C(=O)C1,inactive,inactive,inactive,inactive
O=P(O)(O)C(O)(Cc1cccnc1)P(=O)(O)O,inactive,inactive,inactive,
O=C(O)CCn1c2c(c3ccccc31)C[C@H](NS(=O)(=O)c1ccc(F)cc1)CC2,inactive,inactive,inactive,
CCc1cc(C(N)=S)ccn1,inactive,inactive,inactive,inactive
CC(=O)CC(c1ccccc1)c1c(O)c2ccccc2oc1=O (stereo not given),inactive,inactive,inactive,
CC[C@H](C)C(=O)O[C@H]1C[C@@H](C)C=C2C=C[C@H](C)[C@H](CC[C@@H]3C[C@@H](O)CC(=O)O3)[C@H]21,4.22 µM (active) and 4.69 µM (active),inactive,,
CCN(CC)CC#CCOC(=O)C(O)(c1ccccc1)C1CCCCC1 (stereo not given),inactive,inactive,inactive,
CC(C)Cn1cnc2c(N)nc3ccccc3c21,inactive,inactive,inactive,
CCn1cc(C(=O)O)c(=O)c2cc(F)c(N3CCN(C)CC3)cc21,inactive,inactive,,
O=c1cc(O)c(Cl)c[nH]1,inactive,inactive,inactive,
C#CCN[C@@H]1CCc2ccccc21,inactive,inactive,inactive,
COc1ccccc1OCC(O)COC(N)=O (stereo not given),inactive,inactive,inactive,
CC(C)OC(=O)OCOP(=O)(CO[C@H](C)Cn1cnc2c(N)ncnc21)OCOC(=O)OC(C)C,inactive,inactive,inactive,inactive
CO[C@@H]1[C@@H](OC(N)=O)[C@@H](O)[C@H](Oc2ccc3c(O)c(NC(=O)c4ccc(O)c(CC=C(C)C)c4)c(=O)oc3c2C)OC1(C)C,inactive,inactive,,inactive
CC1=C(C(=O)O)N2C(=O)[C@@H](NC(=O)C(N)c3ccccc3)[C@H]2SC1 (stereo not given in full),inactive,inactive,inactive,inactive
